Source: PubChem BioAssay AID1224921 (Broad Institute, 2016)
Screen size: about 1,400 compounds; about 350 (25%) were called active. Inconclusive results (about 2%) are left out. How the calls were made is not given here. The list is a sample of the results. Measured potencies and affinities stand elsewhere.

test: C. difficile growth inhibition, confirmation, 4-point retest (AID 1224921); conditions: Clostridioides difficile clinical isolate growth, OD600, 24 h, stronger effect = lower value; at 30 µM unless noted;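 further: plate controls were DMSO wells for no effect and levofloxacin 16 µg/mL wells for full effect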

Max activity, inactive:
C[C@H](CO)N1C[C@H](C)[C@@H](CN(C)Cc2ccc(Cl)c(Cl)c2)Oc2ccc(NS(=O)(=O)c3cccs3)cc2CC1=O 37.8% [at 8 µM], CO[C@@H]1CN(C)C(=O)c2ccc(NC(=O)NC(C)C)cc2OC[C@@H](C)N(C(=O)NC(C)C)C[C@H]1C -11.6% [at 2.1 µM], CCCC(=O)Nc1ccc2c(c1)OC[C@H](C)N(CCc1ccccc1)C[C@@H](C)[C@H](OC)CN(C)C2=O 25.9%, O=C(Nc1ccc(Cl)cc1)N[C@@H]1CC[C@@H](CCn2cc(C3(O)CCCC3)nn2)O[C@@H]1CO 29.6%, C[C@@H]1CN([C@@H](C)CO)C(=O)c2ccccc2-c2ccccc2CO[C@H]1CN(C)CC1CC1 9.59%, CO[C@@H]1CN(C)C(=O)c2ccc(NC(=O)Nc3cccc(F)c3)cc2OC[C@@H](C)N(C(=O)C2CC2)C[C@H]1C -12.2% [at 8 µM], C[C@@H]1CN([C@@H](C)CO)C(=O)c2cc(NC(=O)NC3CCCCC3)ccc2O[C@@H](C)CCCCO[C@@H]1CN(C)Cc1ccc(C(F)(F)F)cc1 24.6%, CC(C)CC#Cc1ccc2c(c1)O[C@H](CN(C)Cc1ccccn1)[C@@H](C)CN([C@@H](C)CO)S2(=O)=O 27.1%, CC(C)C#Cc1ccc2c(c1)O[C@H](CN(C)Cc1cccnc1)[C@@H](C)CN([C@H](C)CO)S2(=O)=O 44.6%, CCCC(=O)Nc1ccc2c(c1)C(=O)N(C)C[C@@H](OC)[C@@H](C)CN(C)[C@@H](C)CO2 -13% [at 8 µM], C[C@H]1CN([C@@H](C)CO)C(=O)c2cccc(NC(=O)Nc3ccc(C(F)(F)F)cc3)c2O[C@@H]1CN(C)Cc1ccc2c(c1)OCO2 42%, C[C@@H]1CN([C@@H](C)CO)C(=O)c2cccc(NC(=O)Nc3ccc(C(F)(F)F)cc3)c2O[C@H]1CN(C)Cc1ccc2c(c1)OCO2 34.4% [at 8 µM], Cc1ccc(S(=O)(=O)N(C)C[C@@H]2Oc3c(NC(=O)Nc4ccc(F)cc4)cccc3C(=O)N([C@H](C)CO)C[C@H]2C)cc1 -10.7% [at 1.95 µM], C[C@@H]1CN([C@H](C)CO)C(=O)c2cccc(NC(=O)Nc3ccc(F)cc3)c2O[C@H]1CN(C)S(=O)(=O)c1ccc(F)cc1 -11.6% [at 7.5 µM], C[C@@H]1CN([C@@H](C)CO)C(=O)c2cc(Br)cnc2O[C@H]1CN(C)C(=O)c1ccccc1 9.74%, Cc1noc(C)c1NC(=O)N[C@H]1CC[C@@H](CC(=O)Nc2ccc(-c3ccccc3)cc2)O[C@H]1CO 12.6%, COc1ccc(NC(=O)Nc2ccc3c(c2)C(=O)N([C@@H](C)CO)C[C@@H](C)[C@H](CN(C)Cc2ccccc2)OCCCC[C@@H](C)O3)cc1 30.9%, CCCC(=O)Nc1ccc2c(c1)C(=O)N(C)C[C@H](OC)[C@@H](C)CN(Cc1ccccc1)[C@H](C)CO2 15.3%, O=C(C[C@@H]1C=C[C@@H](NC(=O)CC2CC2)[C@H](CO)O1)NCc1ccc(-c2ccccc2)cc1 -9.84% [at 0.5 µM], CO[C@H]1CN(C)C(=O)c2cc(NC(C)=O)ccc2OC[C@H](C)N(CCc2ccccc2)C[C@H]1C 19.8%, CCCN1C[C@H](C)[C@H](OC)CN(C)C(=O)c2cc(NC(=O)c3cccc(F)c3)ccc2OC[C@@H]1C -11.7% [at 1.95 µM], C=CCOC(=O)[C@H]1[C@@H]2C(=O)O[C@@H](c3ccccc3)[C@@H](c3ccccc3)N2[C@@H](c2ccc(OCCOC(=O)[C@@H]3C[C@@H]4C(=O)N[C@@H](CC(C)C)C(=O)N4[C@@H]3c3cccc(OCCO)c3)cc2)[C@]12C(=O)Nc1ccccc12 24.6%, COc1ccc(-c2ccc([C@H]3[C@@H](C#N)N(C(=O)C4CC4)[C@H]3CO)cc2)cc1 32.9%, C[C@@H]1CN([C@H](C)CO)C(=O)Cc2cc(NC(=O)c3ccncc3)ccc2O[C@@H]1CN(C)Cc1ccc(-c2ccccc2)cc1 47.8% [at 35 µM], CO[C@H]1CN(C)C(=O)c2ccc(NS(C)(=O)=O)cc2OC[C@@H](C)N(Cc2ccccn2)C[C@H]1C -14.3% [at 8 µM], COCC(=O)Nc1ccc2c(c1)OC[C@@H](C)N(C(=O)c1ccccc1F)C[C@H](C)[C@H](OC)CN(C)C2=O 7.88%, C[C@@H]1CN([C@H](C)CO)S(=O)(=O)c2ccc(C#CCN(C)C)cc2O[C@H]1CN(C)C(=O)c1ccccc1F 18%, CCCN1C[C@@H](C)[C@@H](OC)CN(C)C(=O)c2cc(NC(=O)c3cccc(F)c3)ccc2OC[C@@H]1C -11.8%, CCCN1C[C@H](C)[C@@H](OC)CN(C)C(=O)c2ccc(NC(=O)CC)cc2OC[C@H]1C 5.45% [at 1.95 µM], COCC(=O)N1C[C@H](C)[C@@H](OC)CN(C)C(=O)c2cc(NC(=O)NC(C)C)ccc2OC[C@@H]1C 23.4%, C[C@H](CO)N1C[C@H](C)[C@H](CN(C)S(=O)(=O)c2cccc(F)c2)Oc2ncc(C#CCN(C)C)cc2C1=O 8.03%, O=C(C[C@H]1C[C@@H]2c3cc(NC(=O)C4CCC4)ccc3O[C@@H]2[C@@H](CO)O1)NCc1ccc(Cl)cc1 -16.5% [at 0.5 µM], C[C@@H]1CN([C@@H](C)CO)C(=O)c2cccc(NC(=O)c3ccncc3)c2O[C@H]1CN(C)Cc1ccc(-c2ccccc2)cc1 13.2% [at 8 µM], C[C@H]1CN([C@@H](C)CO)C(=O)c2cccc(NS(C)(=O)=O)c2O[C@@H]1CN(C)Cc1ccccc1 -11.4% [at 0.5 µM], C[C@@H]1CN([C@@H](C)CO)C(=O)Cc2cc(NC(=O)c3ccncc3)ccc2O[C@H]1CN(C)Cc1ccc(-c2ccccc2)cc1 25.3% [at 8 µM], C[C@@H]1CN([C@H](C)CO)C(=O)c2cccc(NC(=O)c3ccncc3)c2O[C@H]1CN(C)Cc1ccc(-c2ccccc2)cc1 36.1% [at 8 µM], C[C@@H]1CN([C@H](C)CO)C(=O)c2cccc(NC(=O)c3ccncc3)c2O[C@H]1CN(C)Cc1ccc(Cl)c(Cl)c1 16.6%, Cc1cc(C(=O)Nc2cccc3c2O[C@H](CN(C)Cc2ccc(Oc4ccccc4)cc2)[C@@H](C)CN([C@H](C)CO)C3=O)n(C)n1 41%, CO[C@H]1CN(C)C(=O)c2cc(NC(=O)Nc3cccc(F)c3)ccc2OC[C@@H](C)N(C)C[C@@H]1C -17.5%, CO[C@@H]1CN(C)C(=O)c2cc(NS(=O)(=O)c3ccccc3C)ccc2OC[C@@H](C)N(C)C[C@H]1C -6.93% [at 1.95 µM], CCC(=O)N[C@H]1CC[C@H](CC(=O)NCCN2CCCCC2)O[C@@H]1CO 25.2%, Cc1ccccc1-c1ccc2c(c1)O[C@H](CN(C)Cc1ccncc1)[C@H](C)CN([C@@H](C)CO)S2(=O)=O 25.3%, O=C(C[C@@H]1CC[C@@H]2[C@H](COC[C@@H](O)CN2S(=O)(=O)c2ccccc2)O1)NCc1ccc(-c2ccccc2)cc1 25.5%, O=C(C[C@H]1CC[C@H]2[C@@H](COC[C@H](O)CN2S(=O)(=O)c2ccccc2)O1)NCc1ccc(-c2ccccc2)cc1 41.2%, CC(C)CC#Cc1ccc2c(c1)O[C@@H](CN(C)Cc1cccnc1)[C@H](C)CN([C@H](C)CO)S2(=O)=O 41.5% [at 8 µM], CC(C)CC#Cc1ccc2c(c1)O[C@H](CN(C)Cc1ccccc1F)[C@H](C)CN([C@@H](C)CO)S2(=O)=O 23.7% [at 8 µM], CO[C@@H]1CN(C)C(=O)c2ccc(NC(=O)c3ccccn3)cc2OC[C@@H](C)N(C(=O)C2CCC2)C[C@H]1C -10.9% [at 23.5 µM], CC(C)C(=O)Nc1ccc2c(c1)C(=O)N(C)[C@H]1CC[C@@H](CC(=O)NCc3ccccc3F)O[C@H]1CO2 -11.1% [at 1.95 µM], C[C@@H]1CN([C@@H](C)CO)S(=O)(=O)c2ccc(C#CC3CCCC3)cc2O[C@H]1CN(C)Cc1cccnc1 15.4%, O=C(N[C@@H]1C=C[C@@H](CC(=O)N2CCc3ccccc3C2)O[C@@H]1CO)C1CC1 15.1%, CC(C)CC#Cc1ccc2c(c1)O[C@H](CN(C)Cc1ccc3c(c1)OCO3)[C@H](C)CN([C@@H](C)CO)S2(=O)=O 27.5%, O=C(C[C@H]1C[C@@H]2c3cc(NC(=O)Nc4ccc(C(F)(F)F)cc4)ccc3O[C@@H]2[C@H](CO)O1)NCc1ccc(Cl)cc1 21.4%, CCCC(=O)Nc1ccc2c(c1)OC[C@H](C)N(CCc1ccccc1)C[C@H](C)[C@@H](OC)CN(C)C2=O 22%, C[C@H]1CN([C@@H](C)CO)C(=O)c2cccc(NC(=O)c3ccc(-c4nccs4)cc3)c2O[C@@H]1CN(C)C(=O)Nc1ccc(C(F)(F)F)cc1 20.3% [at 8 µM], COc1ccccc1CNC(=O)C[C@H]1C[C@@H]2c3cc(NC(=O)NC4CCCC4)ccc3O[C@@H]2[C@H](CO)O1 -8.77% [at 2.1 µM], C[C@@H]1CN([C@H](C)CO)C(=O)c2c(c3ccccc3n2C)-c2ccccc2CO[C@@H]1CN(C)Cc1ccncc1 24.2% [at 35 µM]
